Compound activity as filed in PubChem.
In the library only some 2.4% were active in any assay of this set; here they are far more common.
Rango dissoc inh – inhibitors of RanGTP-induced Rango-importin beta complex dissociation; AID 540253; actives 0.071% (n = 340,000); Biochemical FRET Rango-importin beta, RanGTP-induced dissociation; Potency, µM (doses to about 46.1 µM), for inactives: at the highest dose activity change, negative = inhibition; O95149+P62826; note: % of control where 0% means no effect; nearly all actives have a fitted effect of over 45% in size
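FRET read at 45 min, room temperature: inhibitors block the CFP/YFP signal rise when RanGTP (0.6 uM Ran, 2 mM GTP, 0.2 uM RCC1) frees Rango (0.1 uM) from importin beta (0.25 uM). Pre-read after 5 min compound exposure flags interference.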
TDP1 inh – TDP1 (human) enzyme inhibition; AID 485290; Q9NUW8; recombinant TDP1, AlphaScreen DNA substrate cleavage; actives 0.28% (n = 350,000); Potency, µM (highest dose often 130 µM), inactives show at the top dose activity change, negative = inhibition, most hits filed as inhibitors; active = well fitted curve in the direction sought with a large enough effect; inconclusive = small, poorly fitted or top-dose-only effect, or another doubt; inactive = no such curve, though single readings can be large; an effect the other way counts as inactive or inconclusive; note: % is set by controls: 0 for no effect and ±100 for the full control effect; nearly all actives have a fitted effect of over 40% in size
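Here, a 5' biotin and 3' phosphotyrosine-FITC DNA oligonucleotide reports Tdp1 activity: intact substrate bridges AlphaScreen beads, while cleavage leaves a 3' phosphate and drops signal. All incubations at room temperature.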
ClpP mod – qHTS Assay for Activators of ClpP; ATP-dependent Clp protease proteolytic subunit (Bacillus subtilis (strain 168)), P80244; purified B. subtilis ClpP, FRET peptide cleavage, 20 min; Potency, µM (series often up to 57.5 µM), without a hit: top-dose activity change, negative = active; actives 1.9% (n = 340,000); AID 651965, 2013; active = well fitted falling curve with a large enough effect; inconclusive = small, poorly fitted or top-dose-only effect; inactive = no such curve, though single readings can be large or run the other way; note: the source files actives as falling curves though it sought activators and does not explain the sign; nearly all actives have a fitted effect of over 65% in size
Target sequence (P80244 whole entry, looked up): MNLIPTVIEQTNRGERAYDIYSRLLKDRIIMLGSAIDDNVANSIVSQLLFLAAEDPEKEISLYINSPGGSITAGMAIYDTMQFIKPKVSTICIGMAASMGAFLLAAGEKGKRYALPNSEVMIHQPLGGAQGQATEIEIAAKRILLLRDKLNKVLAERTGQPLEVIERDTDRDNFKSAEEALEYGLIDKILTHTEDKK
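FRET quenching reversal measured ClpP activation: 10 microg/mL B. subtilis ClpP at pH 8 with the FRET-FV decapeptide, read at 430 nm after 320 nm excitation. The 20-min minus 0-min signal was scaled between DMSO/no-enzyme wells and ADEP (5.8 microM final).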
12-LOX inh – inhibitors of human 12S-lipoxygenase ALOX12; purified 12hLO, xylenol orange hydroperoxide absorbance; Potency, µM (highest dose often 108 µM), for inactives: at the highest dose activity change, negative = inhibition, actives largely listed as inhibitors; actives 1.1% (n = 580,000); AID 1671190; active = well fitted curve in the direction sought with a large enough effect; inconclusive = small, poorly fitted or top-dose-only effect, or another doubt; inactive = no such curve, though single readings can be large; an effect the other way counts as inactive or inconclusive; note: % is set by controls: 0 for no effect and ±100 for the full control effect
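Purified human 12hLO at 150 nM in 25 mM Hepes, 0.01% Triton X-100, pH 7.0, preincubated 15 min at room temperature with compound. Reaction started with 40 uM arachidonic acid, 30 min at room temperature. Hydroperoxide measured by Fe-xylenol orange, 573/405 nm absorbance ratio.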
TSG101-PTAP inh – blocks PTAP/TSG101 interaction to inhibit HIV-1 budding; Potency, µM (top dose mostly 115 µM), for the others: top-dose activity change, negative = inhibition, actives largely listed as inhibitors; AID 493005; 340,000 tested, under 10 active; Q99816; Fluorescence polarization, FITC-PTAP peptide / Tsg101 binding; active = well fitted inhibition curve with a large enough effect in the main read-out, with a control signal flat, not every such curve was filed as active; inconclusive = small, poorly fitted or top-dose-only effect, or effect the other way, or a change in a side signal; inactive = no such curve, though single readings can be large or run the other way; note: % of control where 0% means no effect
Target sequence (Q99816 whole entry, looked up): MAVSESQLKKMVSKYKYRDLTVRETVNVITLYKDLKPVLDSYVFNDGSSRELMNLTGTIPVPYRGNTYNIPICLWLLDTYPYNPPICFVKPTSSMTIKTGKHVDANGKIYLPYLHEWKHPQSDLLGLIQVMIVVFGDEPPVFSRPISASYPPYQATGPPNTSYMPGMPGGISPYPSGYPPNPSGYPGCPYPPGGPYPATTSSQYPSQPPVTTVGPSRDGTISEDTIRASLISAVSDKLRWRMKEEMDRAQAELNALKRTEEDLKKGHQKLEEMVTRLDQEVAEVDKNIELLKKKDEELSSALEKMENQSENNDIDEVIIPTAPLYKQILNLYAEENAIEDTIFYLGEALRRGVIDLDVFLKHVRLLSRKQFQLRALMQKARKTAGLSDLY
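FP read-out: FITC-PTAP peptide, 50 nM final, binding Tsg101 binding domain, 10 uM final; 20 min, r.t.; 10 mM HEPES pH 7.5, 0.15 M NaCl, 0.01% Tween 20, 3 mM EDTA, 0.1 mM TCEP.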
Rango complex inh – inhibitors of Rango-importin beta complex formation; Rango CFP/YFP FRET sensor + importin beta, 45 min; AID 540263; Potency, µM (titrated, usually from 92.2 µM), inactives show top-dose inhibition of complex formation; Q14974; actives 0.031% (n = 340,000);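 note: 0% = DMSO wells and 100% = buffer wells lacking importin beta; nearly all actives have a fitted effect of over 15% in size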
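FRET biosensor Rango (snurportin 1 IBB between N-terminal EYFP and C-terminal Cerulean), 50 nM in PBS/1 mM DTT/0.02% Tween-20/0.1% BSA, preincubated 5 min RT with compound; 0.125 microM importin beta added, 45 min RT, CFP/YFP FRET ratio read.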
Active calls of the source: *; ? = inconclusive; · = not tested or not shown; ! = not active in a repeat; [ ] = remark or other dose. Unless noted, calls come from the whole dose curve. Potency is the fitted concentration of half-maximal effect.

SMILES	Rango dissoc inh	TDP1 inh	ClpP mod	12-LOX inh	TSG101-PTAP inh	Rango complex inh
CC(C)(C)n1nnnc1C1CC2(CCOCC2)C(=O)N1Cc1ccccc1 (stereo unspecified)	·	·	·	7%	·	·
CN(Cc1cc(=O)c2cc(C(N)=O)ccc2[nH]1)Cc1n[nH]c2c1CCCCC2	·	·	·	79%	·	·
Cn1c2ccccc2c2cc(C(=O)NNC(=O)CCl)sc21	0%	?	·	14%	0%	0%
Cn1cnc(S(=O)(=O)N2CCC(CC(=O)NCc3ccccc3)C2)c1 (stereo unspecified)	·	·	·	18%	·	·
CC(C)c1noc(C2CCCN(C(=O)C3CC3)CCC(=O)NCC2)n1 (stereo unspecified)	·	·	·	20%	·	·
COc1cc(NC(=S)NC(=O)c2ccc(C)cc2C)ccc1NC(=O)c1cccs1	1%	-8%	1%	5µM*	2%	0%
Cc1ccc(S(=O)(=O)N2CCN(c3nc(-c4cncn4C)nc4ccccc34)CC2)cc1	·	8%	32µM*	·	·	·
COc1ccccc1CN1CC(C(=O)NC2(c3ccccc3)CC2)CCC1=O (stereo unspecified)	3%	2%[56.1 µM]	32µM*	4%	-2%	1%
CC(C)CNC(=O)Cn1ccc2cc(Cl)ccc21	·	·	·	-23%	·	·
Cc1cc(NC2=CC(=O)C(=O)c3ccccc32)no1	0%	·	-3%	40µM*	-1%	0%
Cn1nccc1-c1ccc(C(=O)Nc2cccc(NS(C)(=O)=O)c2)c2occc12	·	·	-11%	1%	·	·
COc1ccc(-c2noc3c2-c2nc(-c4ccccc4F)sc2CC3)cc1	?	·	-2%	40µM*	4%	-1%
CC(C)(C)OC(=O)N1CCN(C(C(=O)O)c2c[nH]c3cc(NC(=O)c4ccccc4)ccc23)CC1 (stereo unspecified)	·	·	·	4%	·	·
CNC(=S)N/N=C/c1c(C)c(C(=O)c2ccc(F)cc2)n2ccccc12	?	·	·	35µM*	-6%	13%
COc1cccc(CCNS(=O)(=O)c2cc(N3C(=O)C(C)(C)CS3(=O)=O)ccc2OC)c1	·	·	·	6%	·	·
O=C(NC(=S)NCCC1=CCCCC1)c1ccco1	11%	5%	·	45µM*	1%	0%
O=C1c2ccccc2NC(c2ccc(-c3cccc(F)c3)o2)N1O (stereo unspecified)	-13%	2%	·	35µM*	-1%	3%
Cc1ccc(-c2nc3cc(NC(=O)C(C)C)ccc3o2)cc1C	-16%	5%	28µM*	-7%	-1%	-5%
Cc1ccc(S(=O)(=O)N2CCN(C(=O)c3cc(C4CC4)nc4c3cnn4C(C)C)CC2)cc1	0%	-1%	-4%	?	2%	0%
Cc1ccc(-n2nc(CO)c(C(=O)NCCO)n2)cc1	·	-2%	8.9µM*	-9%	·	·
Cc1ccc(NC(=O)Cc2c(O)c3ccccc3[nH]c2=O)c(C)c1	12%	0%	·	-11%	-6%	1%
Cc1occc1-c1nnc(SCC(=O)N(Cc2ccccc2)c2ccccc2)o1	·	·	·	5%	·	·
Cc1cc2ncn(C(=O)c3cc(-c4ccccc4)nc4ccccc34)c2cc1C	-11%	-1%	14µM*	1%	0%	2%
Cc1scnc1C12CC3CC(CC(C3)C1)C2	·	·	·	0%	·	·
CN1CCCCCC(O)c2cc(C(=O)NCc3cccc(C(F)(F)F)c3)ccc21 (stereo unspecified)	·	·	·	45%	·	·
SMILES	Rango dissoc inh	TDP1 inh	ClpP mod	12-LOX inh	TSG101-PTAP inh	Rango complex inh
CC(=O)N1CCN(c2ccc(NC(=S)NC(=O)c3ccc(C)c([N+](=O)[O-])c3)cc2)CC1	-9%	·	32µM*	?	0%	3%
O=C(Nc1ccccc1)O[C@@H]1CO[C@H]2[C@@H]1OC[C@@H]2n1nnnc1SCc1ccco1	·	·	·	-4%[176 µM]	·	·
O=S(=O)(C1CC1)N1CCC(c2nc(C3CC3)no2)C1 (stereo unspecified)	·	·	·	-8%	·	·
CC(C)n1c(SCC(=O)Nc2nncs2)nnc1C1CC1	12%	-4%	2%	-22%	-6%	5%
FC(F)(F)c1ccccc1-c1cncnc1Nc1ccccc1	·	·	·	25µM*	·	·
CC(=O)c1c(N2CCCC2)[nH]c(-c2ccccc2)nc1=S	8%	2%	1%	45µM*	-3%	4%
Cc1oc(-c2cccc(NC(=O)c3ccccn3)c2)nc1CNC(=O)C#Cc1ccccc1	·	·	·	3%	·	·
CNc1nc(C(=O)N2CCC3(CCC(=O)N(CC4CCCO4)C3)CC2)cs1 (stereo unspecified)	·	·	·	29%	·	·
N#Cc1cc2cc3c(cc2nc1N1CCOCC1)OCO3	?	-4%	32µM*	-3%	-8%	?
O=C(NCc1ccccc1F)c1noc(-c2ccc3c(c2)OCO3)n1	·	·	·	-6%	·	·
NCCCn1c2ccccc2c2ccccc21	·	·	·	9%	·	·
CC1(C)CC(=O)c2c(-c3cccs3)n[nH]c2C1	-15%	3%	25µM*	-9%	-5%	-1%
Cc1ccc(NC(=O)c2sc3c(c2C)C(c2cccnc2)CC(=O)N3)cc1 (stereo unspecified)	·	·	·	-11%	·	·
CN(C)C[C@@H]1CN(S(C)(=O)=O)C[C@H]1NC(=O)CCc1nc2ccccc2[nH]1	·	·	·	12%	·	·
COc1ccc(CCn2c(=O)[nH]c3cc(C(=O)N4CCN(c5ccccn5)CC4)ccc3c2=O)cc1OC	-1%	1%	11µM*	38%	-2%	-2%
O=c1oc2c(-c3ccc([N+](=O)[O-])cc3)cc(O)cc2s1	-11%	0%	·	40µM*	-1%	-2%
Cc1ccc2nc(N3C(=O)C(O)=C(C(=O)c4ccco4)C3c3ccc(O)cc3)sc2c1 (stereo unspecified)	·	·	·	22µM*!	·	·
C=CCn1cc(/C=C2\SC(N3CCOCC3)=NC2=O)c2ccccc21	16µM*	·	-1%	-14%	-3%	?
Clc1cccc(Cc2c(-c3ccco3)nc3ccc(Br)cn23)c1	·	·	-1%	11µM*	·	·
O=C(c1cncnc1)N1C[C@@H](COCC2CC2)[C@H](c2ccccn2)C1	·	·	·	31%	·	·
O=[N+]([O-])c1cc(Cl)cc(/C=N\Nc2ccccn2)c1O	1%	13%	1%	0%	-3%	4%
